# According to PubChem BioAssay (NCATS):
# Records with an inconclusive call do not appear. The source made the active and inactive calls. Unless noted, the rule behind the calls is not given here.
# Assays:
# [1] = Immunotoxin (HA22) sensitization/mitigation study. Vehicle arm (PBS) (AID 1159510); note: potency is the fitted concentration of half-maximal effect
# [2] = Immunotoxin (SS1P) sensitization/mitigation study. Vehicle arm (DMEM) (AID 1159513); note: potency is the fitted concentration of half-maximal effect
# [3] = qHTS profiling for inhibitors of Plasmodium falciparum (HB3) proliferation (AID 743324; active = well fitted curve in the direction sought with a large enough effect; an effect the other way counts as inactive or inconclusive;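 note: 100% = DMSO vehicle wells and 0% = artemisinin-treated control wells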); conditions: Plasmodium falciparum HB3 blood-stage proliferation; at 28.7 µM (top of the series) unless noted
# Outline: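 P. falciparum HB3 grown in erythrocytes (0.3% parasitemia, 2.5% hematocrit final) with compound for 72 h at 37 C, 5% CO2. Parasite DNA detected by SYBR Green after saponin/triton lysis overnight; normalized to 0.29 uM artemisinin and DMSO.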
# [4] = qHTS profiling of the MIPE4 collection as inhibitors of Plasmodium falciparum (3D7) proliferation (AID 743344);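 note: scaled between DMSO vehicle wells and 0.29 µM artemisinin as full inhibition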; conditions: P. falciparum 3D7 in erythrocytes, SYBR Green DNA fluorescence, 72 h; at 28.5 µM (top of the series)
# Outline: (§1)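 Erythrocytes infected with P. falciparum (0.3% parasitemia, 2.5% hematocrit) incubated with compounds 72 h at 37 C, 5% CO2. Lysis with saponin/Triton buffer containing SYBR Green I, overnight at room temperature in the dark; DNA fluorescence (485/535 nm) normalised to 0.29 uM artemisinin and DMSO.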
# [5] = qHTS profiling of the MIPE4 collection as inhibitors of Plasmodium falciparum (DD2) proliferation (AID 743345); conditions: P. falciparum Dd2 in erythrocytes, SYBR Green DNA, 72 h; at 28.5 µM (top of the series) unless noted
# Outline: as §1
# [6] = qHTS profiling of the MIPE4 collection as inhibitors of Plasmodium falciparum (DD2) proliferation (Rep 2) (AID 743346); conditions: P. falciparum Dd2 in erythrocytes, SYBR Green DNA, 72 h; at 28.5 µM (top of the series)
# Outline: as §1
# [7] = qHTS profiling of the MIPE4 collection as inhibitors of Plasmodium falciparum (HB3) proliferation (AID 743347);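 note: plate controls were DMSO vehicle wells for no effect and artemisinin wells for full effect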; conditions: P. falciparum HB3 in erythrocytes, SYBR Green DNA, 72 h; at 28.5 µM (top of the series)
# Outline: as §1
# [8] = High-throughput drug toxicity screening in the BPDCN cell line Cal-1 (AID 1224825); conditions: Cal-1 BPDCN cell viability, qHTS; at 45.8 µM (top of the series)
# Outline: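 Cal-1 cells, 500 per well in phenol-red-free RPMI with 10% FBS, exposed to compounds for 48 hours at 37C, 5% CO2. Viability read by CellTiter-Glo luminescence; percent activity normalized to DMSO (100%) and 9.2 uM bortezomib final (0%).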
# [9] = qHTS assay for measurement of the activity of small molecule inhibitors on Zika virus induced Caspase-3 activity in human iPSC derived neural progenitor cells (hNPCs) (AID 1224857; active = well fitted curve in the direction sought with a large enough effect; an effect the other way counts as inactive or inconclusive; note: % of control where 0% means no effect; nearly all actives have a fitted effect of over 65% in size)
# Outline: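 Human iPSC-derived neural progenitor cells pretreated 1 hr with compounds, then infected with Zika virus (2 FFU/cell) for 6 hours at 37 C. Caspase-3/7 measured by Caspase-Glo luminescence; % inhibition calculated from induction scaled to uninfected (0%) and infected (100%) wells.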
# [10] = qHTS assay for measurement of the activity of small molecule inhibitors on Zika virus induced Caspase-3 activity in human astrocytoma cells (AID 1224859; active = well fitted curve in the direction sought with a large enough effect; an effect the other way counts as inactive or inconclusive;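 note: plate controls were ZIKV-infected untreated cells for no effect and uninfected cells for full effect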)
# Outline: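 SNB-19 astrocytoma cells, 250/well, pretreated 1 h with compounds, then Zika virus at 2 FFU/cell for 6 h at 37 C; Caspase-Glo 3/7 luminescence after 30 min; percent inhibition normalised to uninfected and infected controls.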
# [11] = qHTS Screen of the MIPE 4.0 Collection Against Ewings Sarcoma (RDES) (AID 1259252; active = well fitted curve in the direction sought with a large enough effect; an effect the other way counts as inactive or inconclusive; note: nearly all actives have a fitted effect of over 35% in size; note: potency is the fitted concentration of half-maximal effect)
# Outline: (§2)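 Viability screen: 48 h incubation at 37C, 95% humidity, 5% CO2 with serially titrated compound, followed by CellTiter-Glo readout.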
# [12] = qHTS Screen of the MIPE 4.0 Collection Against Ewings Sarcoma (TC71) (AID 1259253; active = well fitted curve in the direction sought with a large enough effect; an effect the other way counts as inactive or inconclusive; note: nearly all actives have a fitted effect of over 40% in size; note: potency is the fitted concentration of half-maximal effect)
# Outline: as §2
# [13] = High-throughput drug toxicity screening in the BPDCN cell line Gen2.2 (AID 1224824); conditions: Gen2.2 BPDCN cells; at 45.8 µM (top of the series);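 note: cells exposed to compounds for 48 h before reading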
# Outline: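 CellTiter-Glo luminescence read after 48 h compound exposure at 37 C defines viability; percent activity set with DMSO as 100% and bortezomib (9.2 uM final) as 0%. 500 exponentially growing cells per well, RPMI plus 10% FBS.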
smiles,measurement,setting,value
C=CCc1cccc(/C=N/NC(=O)CN2CCN(Cc3ccccc3)CC2)c1O,Potency,[1],4.69 µM (active)
same,Potency,[2],13.2 µM (active)
CCCCc1nc2cc(C=CC(=O)NO)ccc2n1CCN(CC)CC,Potency,[1],0.118 µM (active)
same,Potency,[2],0.264 µM (active)
CC(C)(C)COc1ccc(-n2cc(C(=O)O)cn2)cc1C#N,Potency,[1],18.7 µM (active)
same,Potency,[2],inactive
C[C@H](NC(=O)Cc1cc(F)cc(F)c1)C(=O)N[C@@H]1C(=O)N(C)c2ccccc2-c2ccccc21,Potency,[1],inactive
same,Potency,[2],inactive
CCCCCN(CCC12CC3CC(CC(C3)C1)C2)C(=O)NCCCc1ccncc1,Potency,[1],11.8 µM (active)
same,Potency,[2],23.5 µM (active)
CCN(CC)CCOc1ccc(Nc2ncc3cc(-c4c(Cl)cccc4Cl)c(=O)n(C)c3n2)cc1,Potency,[1],1.18 µM (active)
same,Potency,[2],0.332 µM (active)
CC(=O)Nc1ccc(OC[C@](C)(O)C(=O)Nc2ccc([N+](=O)[O-])c(C(F)(F)F)c2)cc1,"remaining proliferation (% of control), lower = more inhibition",[3],71.3%
same,"parasite growth, % of DMSO control",[4],70.7%
same,"parasite growth remaining, % of DMSO control (lower = more inhibition)",[5],88.6%
same,"parasite growth, % of control (lower = inhibition)",[6],88.3%
same,"growth, % of control",[7],91.2%
same,Potency,[1],inactive
same,Potency,[2],inactive
same,viability (% of control),[8],106%
same,Potency,[9],inactive
same,Potency,[10],inactive
same,Potency,[11],inactive
same,Potency,[12],inactive
Cc1ccccc1-n1c(Cn2cnc3c(N)ncnc32)nc2cccc(C)c2c1=O,"remaining proliferation (% of control), lower = more inhibition",[3],24.9%
same,"parasite growth, % of DMSO control",[4],5.28%
same,"parasite growth remaining, % of DMSO control (lower = more inhibition)",[5],12.7%
same,"parasite growth, % of control (lower = inhibition)",[6],6.97%
same,"growth, % of control",[7],2.42%
same,Potency,[1],23.5 µM (active)
same,"cell viability, % of control (lower = more cytotoxic)",[13],68.3%
same,viability (% of control),[8],9.3%
same,Potency,[9],inactive
same,Potency,[10],inactive
same,Potency,[11],1.18 µM (active)
same,Potency,[12],1.87 µM (active)
O=C(Oc1ccc([N+](=O)[O-])cc1)N1CCC(C(O)(c2ccc3c(c2)OCO3)c2ccc3c(c2)OCO3)CC1,"remaining proliferation (% of control), lower = more inhibition",[3],75.8%
same,"parasite growth, % of DMSO control",[4],63%
same,"parasite growth remaining, % of DMSO control (lower = more inhibition)",[5],78.9%
same,"parasite growth, % of control (lower = inhibition)",[6],33.6%
same,"growth, % of control",[7],77.1%
same,Potency,[1],5.26 µM (active)
same,Potency,[2],inactive
same,viability (% of control),[8],64.3%
same,Potency,[9],inactive
same,Potency,[10],inactive
same,Potency,[11],16.6 µM (active)
COCCn1c2c([n+](Cc3cnccn3)c1C)C(=O)c1ccccc1C2=O,Potency,[2],0.0037 µM (active)
CC1CC(C)C(=O)C(C(O)CC2CC(=O)NC(=O)C2)C1 (configuration not stated),"remaining proliferation (% of control), lower = more inhibition",[3],-0.376% [at 57.5 µM]
same,Potency,[1],0.054 µM (active)
same,Potency,[2],0.191 µM (active)
CCCCN1CCC(CNC(=O)c2c3n(c4ccccc24)CCCO3)CC1,"remaining proliferation (% of control), lower = more inhibition",[3],74.4%
same,"parasite growth remaining, % of DMSO control (lower = more inhibition)",[5],56.2%
same,"parasite growth, % of control (lower = inhibition)",[6],38.7%
same,"growth, % of control",[7],32.4%
same,Potency,[1],inactive
same,Potency,[2],inactive
O=C(O)c1ccc(O)c2ncc(N3CCOCC3)cc12,"remaining proliferation (% of control), lower = more inhibition",[3],35.5%
same,"parasite growth remaining, % of DMSO control (lower = more inhibition)",[5],37%
same,Potency,[2],inactive
CC(C)(Sc1ccc(CCN(CCCCC2CCCCC2)C(=O)NC2CCCCC2)cc1)C(=O)O,Potency,[2],inactive
COc1ccc2c(c1)CC[C@H]1[C@@H]2CC[C@]2(C)[C@@H](NCCCCCCN3C(=O)C=CC3=O)CC[C@H]12,"remaining proliferation (% of control), lower = more inhibition",[3],50.7%
same,"parasite growth, % of DMSO control",[4],62.7%
same,"parasite growth, % of control (lower = inhibition)",[6],37.3%
same,"growth, % of control",[7],77.6%
same,Potency,[1],20.9 µM (active)
same,Potency,[2],20.9 µM (active)
